Screens (PubChem)
Compounds with a hit are over-represented: about 6.2% of the library has one in this group of screens.
VP16 counter: VP16 counterscreen qHTS for inhibitors of ROR gamma transcriptional activity; Drosophila S2 Gal4-VP16 UAS-luciferase, luminescence, 20 h; Potency, µM (titrated, usually from 53.6 µM), most hits filed as inhibitors; actives 3.5% (n = 310,000); AID 2546, 2010;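 also: Gal4-VP16 expression switched on by copper sulfate through the metallothionein promoter; nearly all actives have a fitted effect of over 50% in size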
KinaseGlo FLuc: Counterscreen for Luciferase (Kinase-Glo TM) Inhibition | Kinase-Glo luciferase, ATP luminescence, 8 min | Potency, µM (titrated, usually from 38.3 µM), most hits filed as inhibitors | actives 0.28% (n = 200,000); also: nearly all actives have a fitted effect of over 60% in size
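Substrate mix (final 50 mM imidazole pH 7.2, 50 mM KCl, 7 mM MgCl2, 10 uM ATP, 0.01% Tween 20, 0.05% BSA) plus pin-tool compound, then Kinase-Glo detection mix; 8 min ambient, luminescence read.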
RORg inh: qHTS for inhibitors of ROR gamma transcriptional activity | Nuclear receptor ROR-gamma (Mus musculus), P51450 | Potency, µM (series often up to 53.6 µM), most hits filed as inhibitors | Drosophila S2 Gal4-RORgamma UAS-luciferase reporter, 20 h | actives 5.4% (n = 310,000); also: nearly all actives have a fitted effect of over 60% in size
Target sequence (P51450 whole entry, looked up, the tested form may be a part): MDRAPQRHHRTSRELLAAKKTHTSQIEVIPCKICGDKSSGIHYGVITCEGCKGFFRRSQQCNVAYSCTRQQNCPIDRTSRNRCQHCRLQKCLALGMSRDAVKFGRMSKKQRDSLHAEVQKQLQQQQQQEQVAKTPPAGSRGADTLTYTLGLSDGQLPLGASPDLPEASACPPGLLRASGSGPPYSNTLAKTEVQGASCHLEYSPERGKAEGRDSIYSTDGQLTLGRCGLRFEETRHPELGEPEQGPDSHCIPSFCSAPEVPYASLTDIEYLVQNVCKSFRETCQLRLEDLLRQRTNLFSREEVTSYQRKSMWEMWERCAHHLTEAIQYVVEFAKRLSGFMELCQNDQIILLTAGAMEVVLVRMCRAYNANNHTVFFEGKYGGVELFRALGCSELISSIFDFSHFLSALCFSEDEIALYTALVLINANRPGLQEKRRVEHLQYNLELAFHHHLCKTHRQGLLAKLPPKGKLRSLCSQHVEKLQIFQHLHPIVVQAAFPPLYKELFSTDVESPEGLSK
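In this cell-based reporter format, copper sulfate (700 uM final) drives Gal4–ROR gamma fusion expression from a metallothionein promoter in Drosophila Schneider cells; compounds preincubated 1 hr, reporter read after 20 hr at ambient temperature.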
Of the large screens only hits and unclear results are named; the others gave an inactive call; ! = not active in a repeat. Calls follow the shape of the dose curve; as a rule, active = well fitted curve in the direction sought with a large enough effect; inconclusive = small, poorly fitted or top-dose-only effect, or another doubt; inactive = no such curve, though single readings can be large; an effect the other way counts as inactive or inconclusive.

COc1cccc(/C=N/n2c(-c3cc(C)[nH]n3)n[nH]c2=S)c1OC	none (no result: KinaseGlo FLuc)
Cc1onc(-c2c(F)cccc2Cl)c1C(=O)NNC(=O)C1CCN(Cc2cccc(F)c2)CC1	none
CS(=O)(=O)c1nc(-c2ccc(Br)cc2)cc(-c2ccccc2)c1C#N	VP16 counter inconclusive, RORg inh 3.16µM
COc1ccc(CCNC(=S)NCCc2c[nH]c3ccccc23)cc1	VP16 counter inconclusive, RORg inh 13µM
Cc1ccc2c(=O)c3ccccc3n(CCCN)c2c1C	VP16 counter 15.8µM!, RORg inh 11.2µM!
COC(=O)[C@H]1[C@H]2CC3c4[nH]c5ccccc5c4CCN3C[C@@H]2CC[C@@H]1O (some centres not stated)	none
O=C(N/N=C/c1ccco1)c1ccccc1OCc1ccccc1Cl	none
CC(C)CC1OCCC=CC1C (configuration not stated)	none (no result: KinaseGlo FLuc)
Cc1ccc(C(C(=O)NCc2ccco2)N(CCc2ccccc2)C(=O)Cn2nnc3ccccc32)o1 (configuration not stated)	none
O=C(Nc1ccccc1C(=O)Nc1nnc(C(F)(F)F)s1)c1ccccc1	VP16 counter 5µM, RORg inh 4.5µM (no result: KinaseGlo FLuc)
CCCCOC(=O)c1ccc(NC(=O)/C=C/c2cccs2)cc1	VP16 counter inconclusive, RORg inh inconclusive
CN(C)c1ccc(C(=S)N2CCCCC2)cc1Br	RORg inh 10µM
COC(=O)c1cn(-c2ccccc2)nc1-c1ccc(OC)c(OC)c1	none (no result: KinaseGlo FLuc)
Cc1ccccc1C(=O)NC(=S)NCc1cccnc1	none
Oc1ccc(NC(=S)Nc2ccc(F)cc2)cc1	none (no result: KinaseGlo FLuc)
COc1cc(/C=N\Nc2nc3ccccc3o2)cc(OC)c1OC	VP16 counter inconclusive, RORg inh inconclusive
O=C(Nc1ccc2c(c1)OCCO2)c1cc2ccccc2o1	VP16 counter inconclusive
COc1ccc(/C=N/n2c(-c3cc(C)[nH]n3)n[nH]c2=S)cc1	none (no result: KinaseGlo FLuc)
CC(=O)NN1C(=O)c2ccccc2NC1c1ccc([N+](=O)[O-])o1 (configuration not stated)	none
CCO[C@H]1O[C@@H]([C@H](COCc2ccccc2)OCc2ccccc2)[C@@H](OCc2ccccc2)[C@H]1O	none
CCC(C)(Oc1ccc(C2(c3ccc(OC(C)(CC)C(=O)O)cc3)CCCCC2)cc1)C(=O)O (configuration not stated)	none (no result: KinaseGlo FLuc)
O=C(CCC(=O)c1cccs1)NCc1ccc(Cl)cc1	none
C/C(=N\NC(=O)CSCc1ccccc1Cl)c1cc(O)ccc1O	VP16 counter 11µM, RORg inh 5µM
C[C@@]12CCC(=O)C=C1CC[C@H]1C2[C@@H](O)C[C@]2(C)[C@@H]1CC[C@@]2(O)C(=O)CO (some centres not stated)	none (no result: VP16 counter, RORg inh)
Cc1ccc(S(=O)(=O)C2(C(=O)Nc3ccc(C(C)C)cc3)CC2)cc1	none
CCCN1C(=O)c2ccc(C(=O)Nc3nccs3)cc2C1=O	VP16 counter inconclusive, RORg inh 10µM
CCn1c(SCC(=O)Nc2ccc(C(C)=O)cc2)nc2nc3c(cc2c1=O)CCCC3	VP16 counter inconclusive, RORg inh inconclusive
O=C(CN1CCOCC1)Nc1nc(-c2ccc3c(c2)CCN3S(=O)(=O)c2ccccc2)cs1	VP16 counter inconclusive
COc1ccc(-c2n[nH]c(=S)n2/N=C/C=C/c2ccccc2OC)cc1	VP16 counter inconclusive, RORg inh 7.1µM
Cc1ccn2c(NC(=O)c3cccs3)c(-c3ccccc3)nc2c1	none
CC(C)Nc1nc2ccccc2c(=O)[nH]1	none
O=C(Nc1ccc(S(=O)(=O)N2CCOCC2)cc1)c1ccc(CN2CCc3ccccc3C2)cc1	VP16 counter 2.2µM, RORg inh 8.9µM
Cc1ccccc1NC(=S)c1nc2ccccc2[nH]1	VP16 counter inconclusive, RORg inh inconclusive
CN1CCN(C(=S)c2cn(Cc3ccc(Br)cc3)c3ccccc23)CC1	RORg inh 25.1µM
O=C(NNC1=C(C(=O)C(F)(F)F)CCC1)c1cccc(Cl)c1	VP16 counter inconclusive, RORg inh inconclusive
Cc1ccc(NS(=O)(=O)c2c(C)[nH]c(C)c2C(=O)N2CCCCC2)c(Cl)c1	none (no result: KinaseGlo FLuc)
COc1ccc(-c2csc(NC3OC(=O)c4c3ccc(OC)c4OC)n2)cc1OC (configuration not stated)	VP16 counter 7.9µM, RORg inh 3.5µM (no result: KinaseGlo FLuc)
COc1cc(/C=N/NC(N)=S)cc(Br)c1OCc1ccccc1F	VP16 counter 4.5µM, RORg inh 1µM
O=C1CCC(C(=O)N2CCc3ccccc3C2)CN1CCCN1CCOCC1 (configuration not stated)	none (no result: KinaseGlo FLuc)
CCCCC/C=C\C[C@H](O)/C=C/c1cccc(C[C@H](O)CCCCO)n1	none
O=C(NC(=S)NCc1ccccc1)c1ccc2c(c1)OCO2	VP16 counter 11.2µM, RORg inh 7.94µM
CC(C)CN1CCNC(=O)C1CC(=O)NCc1cnn(-c2cccc(F)c2)c1 (configuration not stated)	none (no result: KinaseGlo FLuc)
CC(C)Oc1ccc(N2CC(C(=O)Nc3ccc(N4CCOCC4)cc3)CC2=O)cc1 (configuration not stated)	none
CC(=O)N1N=C(c2cccc([N+](=O)[O-])c2)OC1c1ccc(Cl)cc1Cl (configuration not stated)	none
C/C(=N/NC(=O)c1nnn(-c2nonc2N)c1COc1ccccc1)c1ccccc1Cl	VP16 counter inconclusive, RORg inh 22.4µM (no result: KinaseGlo FLuc)
Cc1ccccc1-c1nnc(-c2ccccc2)o1	KinaseGlo FLuc inconclusive
Cc1cccc(/C=N/NC(=O)c2cccc([N+](=O)[O-])c2)n1	none
CCOC(=O)c1c(C(F)(F)F)cc(-c2ccc(F)cc2)nc1C	none
O=C(NCc1cn(-c2ccccc2)nc1-c1ccccc1)c1cccc([N+](=O)[O-])c1	VP16 counter inconclusive
N#Cc1cccc(NC(=O)N2CC3(CCN(C(=O)c4cnccn4)CC3)C2)c1	none
Cc1ccc(CNC(=O)c2cc3c(=O)n4ccccc4nc3n(Cc3ccco3)c2=N)cc1	VP16 counter 2.8µM, RORg inh 3.2µM
O=C(O)c1ccccc1/C=N/Nc1nc(N2CCCCC2)nc(N2CCCCC2)n1	none
COc1ccc2c(c1OC)C(=O)OC2Nc1nc(-c2ccc([N+](=O)[O-])cc2)cs1 (configuration not stated)	VP16 counter inconclusive (no result: KinaseGlo FLuc)
COc1cccc(Cn2c(=O)c(-c3cn(C)c4ccccc34)nc3cnc(OC)nc32)c1	none (no result: KinaseGlo FLuc)
C=CCNc1nc(Nc2ccc([N+](=O)[O-])cc2)nc(N2CCCC2)n1	RORg inh 0.891µM
COc1ccccc1/C=N/NC(=O)c1ccc2c(c1)OCO2	RORg inh inconclusive (no result: KinaseGlo FLuc)
COc1ccc(C/C(C)=N/NC(=O)c2ccc(Cl)cc2)cc1	VP16 counter inconclusive, RORg inh 11µM
CC(=O)N1CC(=O)N(Cc2ccccc2)/C(=C/c2ccccc2)C1=O	none
O=C(O)C1CCC1C(=O)Nc1nc(-c2ccc(Cl)s2)cs1 (configuration not stated)	none (no result: KinaseGlo FLuc)
COC(=O)C/C=C\[C@@H](C)[C@@H](/C=N\O[C@@H](C)CN1CCCc2nc(C)c(C)cc21)NS(=O)(=O)c1ccc(C)cc1	none (no result: KinaseGlo FLuc)
COc1ccc(O)c(/C=N/Nc2nc(Nc3ccccc3)nc(-n3nc(C)cc3C)n2)c1	VP16 counter 0.63µM, RORg inh 0.63µM
Cc1noc(C)c1C(=O)N1CCC2(CCN(Cc3ccncc3)CC2)CC1	none
Cc1ccccc1CSc1nccn1-c1ccccc1	VP16 counter 12.6µM, RORg inh 2.51µM
COc1ccc(C/C(C)=N\NC(=O)c2cn(C)c3ccccc23)cc1OC	none (no result: KinaseGlo FLuc)
CC(c1nnc(SCC(=O)Nc2ccc3[nH]c(=O)[nH]c3c2)n1Cc1ccccc1)N(C)C (configuration not stated)	none
NC(=O)CC(NC(=O)c1ccccc1)c1ccc(N2CCC(Cc3ccccc3)CC2)c([N+](=O)[O-])c1 (configuration not stated)	VP16 counter 11.2µM, RORg inh inconclusive (no result: KinaseGlo FLuc)
O=c1cc(O)n(-c2ccc(Cl)cc2)c(=S)[nH]1	RORg inh inconclusive
Cc1ccn2c(-c3csc(NCc4ccco4)n3)c(C)nc2c1	VP16 counter inconclusive, RORg inh 13µM
CC(C)=CCC/C(C)=C/C=N/NC(=O)c1ccccc1[N+](=O)[O-]	VP16 counter 11.2µM, RORg inh 6.31µM (no result: KinaseGlo FLuc)
COCC(=O)N1CCC[C@@]2(CCN(C(c3ccccc3)c3ccccc3)C2)C1	none
Cc1nc2ccc3nc(NC(=O)C4COc5ccccc5O4)sc3c2s1 (configuration not stated)	VP16 counter inconclusive
COc1cc(/C=N/Nc2nc(Nc3ccccc3)nc(-n3nc(C)cc3C)n2)cc(OC)c1OC	VP16 counter 6.3µM, RORg inh 5µM
